The source of these data is article PMC12136788.

B1: chr1:220276048:220276049:+_ENSG00000067704_ENST00000302637|hu_hu|hu_hu_hu_mus_True|48_78 (ssRNA)
RNA: GGGAGUUCUACAGUCCGACGAUCGCAAAUUGCCUGGUUGGCGGGAAUUGUCCAAGGUUGUGUGGUCCAAACUAAAACGCUAACAGGAGAUGAACCAUCUGUAAGAGACUCCAACUUCGGAGGAGGUCUCAGGAGGGGGAAUCUCAACAGAGGAUUGAGCAUCA
B2: chr20:21346065:21346066:+_ENSG00000088930_ENST00000377191|hu_hu|FALSE|FALSE (ssRNA)
RNA: GGGAGUUCUACAGUCCGACGAUCUCCUGGAAGCAUUACAGCUUUAAAAAUGUAAUCUUCAGCAAACUGUGGGUCUUUAAAAUUAAUACUGACUACAGUGUUCUGUGUCAGAUCCCUUAACAUAGGAACAGGAGAACAUACUAUCAACAGAGGAUUGAGCAUCA
B3: chr1:220276048:220276049:+_ENSG00000067704_ENST00000302637|hu_hu|hu_hu_hu_mus_True|8_28 (ssRNA)
RNA: GGGAGUUCUACAGUCCGACGAUCGCAAAUUGCCUGGUUGGCGGGAAUUGUCCAAGGCUGGGUGGUCCAAACUAAAACGCUAACAGGGGAUGAGGCAUCUGUAAGAGAUGCCAAUUUCGGAGGAGGUUUUAAGAGAGGGAAUCUCAACAGAGGAUUGAGCAUCA
B4: chr5:141234466:141234467:-_ENSMUSG00000000149_ENSMUST00000000153|mus_mus|FALSE|FALSE (ssRNA)
RNA: GGGAGUUCUACAGUCCGACGAUCAGGACAAUAGUCAAGGGUAACAGUGAAAUUAAAAUUAAAAAAAAAAAUACAAACGCCUAAGGUCUGGGAGAAACCUGACUACAAUCUACGUGGAGAAACUUGUAAAUGACUCCAGCCUGGCAACAGAGGAUUGAGCAUCA
B5: chr2:9570881:9570882:+_ENSG00000119203_ENST00000238112|hu_mus|hu_hu_hu_mus_False|28_58 (ssRNA)
RNA: GGGAGUUCUACAGUCCGACGAUCACUUGUCUUCUGAAGGAACCAGGGCAGGGCUCCACAGUGAUCCAAAUGGAAAUGACUAAUUAACAGAAGGUCGAUCUCAGCUGGGUCAAUUAAGUCAAUGUAAGGAAGGGCAUCCAUUCCCAACAGAGGAUUGAGCAUCA
B6: chr1:220276048:220276049:+_ENSG00000067704_ENST00000302637|hu_hu|hu_hu_hu_mus_True|8_58 (ssRNA)
RNA: B3 RNA with C77U, G78A, U108C, G109U, U114C
B7: chr5:141234466:141234467:-_ENSMUSG00000000149_ENSMUST00000000153|mus_mus|motif|central (ssRNA)
RNA: B4 RNA with U81G, A82G
B8: chr1:220276048:220276049:+_ENSG00000067704_ENST00000302637|hu_hu|hu_hu_hu_mus_True|1_38 (ssRNA)
RNA: B1 RNA with U57C, U60G, A87G, A93G, C94G, G100A, G138A, C142U
B9: chr2:114709107:114709108:+_ENSG00000115091_ENST00000536059|hu_mus|FALSE|FALSE (ssRNA)
RNA: GGGAGUUCUACAGUCCGACGAUCAGAGAGGACAAUGUUCUUGUAGAGAGGACGCCGGACAUCAAUGGGGCAAUUCUGAAUGACUUCAUCUACAACUUCUGAGAUAGGUUGUGUAAAAUCUGGAUUAGCAAACUCUGGAUGGAACAACAGAGGAUUGAGCAUCA
B10: chr1:59924863:59924864:+_ENSMUSG00000067336_ENSMUST00000087435|mus_hu|FALSE|FALSE (ssRNA)
RNA: GGGAGUUCUACAGUCCGACGAUCGCUGCCAAAUUUUAGCCGGGGCUCUUUUGUUGAAUUUUUGGUGUUCAAAGGCAAACUAGUAGGUCUCUUGGGAAGGUUCUGCUGCUUGGGGAGAGGAUAGAUCUGAGUAGGCAGAACAUCCAACAGAGGAUUGAGCAUCA
B11: chr17:13115065:13115066:+_ENSMUSG00000068039_ENSMUST00000151287|mus_hu|motif|central (ssRNA)
RNA: GGGAGUUCUACAGUCCGACGAUCAAUAGUUGCUCCAGAAGCUUUGGCAAUGCGUUUAAGGUCCCUUUUUAAAACUCUUCGGACUGCCAUAGCACCAGCCUCCACAAAAUACUUCAGACACAUAUCAUCAAUUCCACCAGUGGUCAACAGAGGAUUGAGCAUCA
B12: chr7:112906983:112906984:-_ENSMUSG00000036862_ENSMUST00000078482|mus_mus|FALSE|FALSE (ssRNA)
RNA: GGGAGUUCUACAGUCCGACGAUCUGGGGAGAUAACUGGAGUCCCUGGUGGUGCAUUUUCACGGAGCACAGCCUCACUACUAGUUCUGGGAAAGCGGGGUCCACGCUCAGGCUCUCCCUGUAUUCCAACAACGACCACACCAGUCAACAGAGGAUUGAGCAUCA
B13: chr12:48362563:48362564:+_ENSG00000134291_ENST00000256686|hu_hu|hu_hu_hu_mus_False|18_58 (ssRNA)
RNA: GGGAGUUCUACAGUCCGACGAUCUCCGUCAAGCCCUUCGAUAGACCCUUGCGGGGGAAACUGUAAUCACUUUGUAUUUCUAAAAAAAAGAAACGCCAAAAACUUUCCAAAAAGCGGUUCAAAAAGCAGGCGGGAGGGGGAGGUCAACAGAGGAUUGAGCAUCA
B14: chr4:140556289:140556290:+_ENSMUSG00000036622_ENSMUST00000037055|mus_mus|mus_mus_mus_hu_False|18_68 (ssRNA)
RNA: GGGAGUUCUACAGUCCGACGAUCGAUGGAGCUCACCAGGCCCCCUUUUGCCGUGCAGAACCCUGUGCGAGUCACCACUGCCAGGACGUGCGGUCCCACAUAGGCCCGGGCCUGCAAAAUGAGGGUGCCGCAGAAGAGUGUGUGCAACAGAGGAUUGAGCAUCA
B15: chr2:176857141:176857142:-_ENSG00000144320_ENST00000272748|hu_hu|motif|central (ssRNA)
RNA: GGGAGUUCUACAGUCCGACGAUCUUUUUGUAAUCUCUGAUUUUUUUCCCUAAAUUCUUCCAAUGCUUGAAUUUCCUUAUCGGUACUUUCUAGAACUUCUACAGUUGAAGGUUUUGUCCUCCAUCGAGAAAAUAAUCCACCCAUCAACAGAGGAUUGAGCAUCA
B16: chr4:144461564:144461565:+_ENSG00000153147_ENST00000283131|hu_hu|motif|central (ssRNA)
RNA: GGGAGUUCUACAGUCCGACGAUCCCUCCCUUGUUGAAUGACUAUUGAAUCCAGUCUGAGUUUCAUCUCAGCACGUUCGGCGGUUCUUUCUUCUACAGUGUUAUCAGUUAUAAAGCGGAACACUCUGACUGUCUUAGUCUGCCCCAACAGAGGAUUGAGCAUCA
B17: chr12:493273:493274:-_ENSG00000073614_ENST00000399788|hu_mus|hu_hu_hu_mus_False|28_108 (ssRNA)
RNA: GGGAGUUCUACAGUCCGACGAUCUUUUCUCUCUACCACAGGGAUCUUCAAUGUAGAUCCUUGAAGUUCCCAAAAUUUUGCCAGUUGAUCCAAGAAGUCCAAUCUUACUCUGGUCAUUGCCUCAAGUUCAUUCAGGCGCUGGACCAACAGAGGAUUGAGCAUCA

Positions count from the first letter of the chain named. Whole data set: some 24,000 sequences, median “enrichment r” near 0.99, cut for the highest 2% near 3.7. This excerpt belongs to a sample that is enriched for the highest values.

The test concerns the target T1, UNK ZnF1-3 (human, UniProt Q9C0B0 31-174).
T1 sequence: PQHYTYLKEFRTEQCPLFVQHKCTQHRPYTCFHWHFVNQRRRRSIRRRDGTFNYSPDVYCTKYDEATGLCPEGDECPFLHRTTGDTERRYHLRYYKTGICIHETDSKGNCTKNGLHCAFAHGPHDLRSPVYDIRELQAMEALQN
Kind of test: nsRBNS (natural sequence RNA bind-n-seq); RBNS binding buffer (assumed for nsRBNS): 25 mM Tris pH 7.5, 150 mM KCl, 3 mM MgCl2, 0.01% Triton X-100, 500 ug/ml BSA, 20 U/ml SUPERase-In, 4 C; UNK is unkempt and MSI1 is Musashi-1; names of the RNAs are library labels; protein concentration not given here; high values mean tight binding.
In turn, B1 yielded a binding signal of 1.31 enrichment R.
The value for B2 was 1.24 enrichment R.
The molecule B3 came in with a binding signal of 2.55 enrichment R.
The value for B4 was 14.8 enrichment R; that for B5 was 1.47 enrichment R.
The value for B6 was 3.69 enrichment R; that for B7 was 11.3 enrichment R.
The value for B8 was 3.48 enrichment R; that for B9 was 1.28 enrichment R; that for B10 was 1.44 enrichment R.
Molecule B11 showed a binding signal of 1.25 enrichment R.
With B12 the figure was 0.989 enrichment R.
The value for B13 was 1.93 enrichment R; that for B14 was 0.954 enrichment R.
B15 yielded a binding signal of 0.655 enrichment R.
With B16 the figure was 0.923 enrichment R; with B17, 0.902 enrichment R.
